Screening results from PubChem.
An excerpt weighted towards active compounds, which were near 6.2% of everything screened.
KB-V1 cytotox – KB-V1 MDR subline cytotoxicity; KB-V1 MDR cells viability, CellTiter-Glo, 72 h; Potency, µM (series often up to 46.1 µM), usual class: cytotoxic; actives 3.4% (n = 400,000); note: % is set by controls: 0 for no effect and ±100 for the full control effect; nearly all actives have a fitted effect of over 60% in size
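Luminescent ATP read-out (CellTiter-Glo, 10 min) measures survival of drug-selected KB-V1 MDR cells after 72 h, 37 degrees C compound exposure. Medium: phenol-red-free DMEM, 10% FBS. Values from fitted concentration-response curves.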
ATXN2 expr inh – inhibitors of ATXN2 expression; HEK-293 ATXN2-luciferase reporter, luminescence, 24 h; Potency, µM (titrated, usually from 57 µM), inactives show at the top dose activity change, negative = inhibition, actives largely listed as inhibitors; actives 0.72% (n = 360,000); note: % is set by controls: 0 for no effect and ±100 for the full control effect; nearly all actives have a fitted effect of over 55% in size
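ATXN2-luciferase reporter cells (luciferase flanked by upstream and downstream ATXN2 gene portions) were treated 24 h at 37 °C with compounds at up to 57 uM. SteadyGlo luminescence gave expression; GF-AFC fluorescence gave viability.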
HT1080 IDH1KD tx – kills HT-1080 cells with IDH1 knockdown; HT-1080 IDH1 knockdown viability, ATP luminescence, 48 h; Potency, µM (top dose mostly 46.1 µM), for the others: top-dose activity, negative = toxicity, most hits filed as cytotoxic; actives 2% (n = 360,000); AID 686971;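 note: 0% = DMSO wells and -100% = cell-free medium wells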
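Luminescent ATP read-out (CellTiter-Glo, 10 min at room temperature) after 48 h compound exposure at 37 °C gave viability of IDH1-knockdown HT-1080 cells. Activity was normalised to DMSO and cell-free wells, then fitted as concentration-response curves.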
ATXN viability – reduces viability in counter-screen for ATXN expression inhibitors; AID 651635; actives 0.49% (n = 400,000); Potency, µM (titrated, usually from 56.7 µM), most hits filed as cytotoxic; S2 cells (HEK-293 line with an ATXN2-luciferase reporter) viability, CellTiter-Fluor protease fluorescence, 24 h; note: nearly all actives have a fitted effect of over 40% in size
KB-3-1 tox – kills parental KB-3-1 adenocarcinoma cells; KB-3-1 viability, CellTiter-Glo ATP luminescence, 72 h; Potency, µM (titrated, usually from 46.1 µM), usual class: cytotoxic; actives 1.4% (n = 400,000); AID 1347075; note: % is set by controls: 0 for no effect and ±100 for the full control effect; nearly all actives have a fitted effect of over 60% in size
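Cytotoxicity in the drug-sensitive parental line KB-3-1 was scored as loss of CellTiter-Glo luminescence following 72 h incubation with compound. Values come from curve fitting of normalized concentration-response data.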
HT1080-NT tox – kills 2HG-producing HT-1080-NT fibrosarcoma cells; AID 686970; actives 1.6% (n = 360,000); Potency, µM (doses to about 46.1 µM), for inactives: at the top dose activity, negative = less viability, usual class: cytotoxic; HT-1080-NT fibrosarcoma viability, CellTiter-Glo ATP luminescence, 48 h;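 note: NT is the 2HG producing partner of a matched IDH1 knockdown line; 0% = DMSO-treated cells and -100% = media-only wells without cells; nearly all actives have a fitted effect of over 55% in size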
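A 48-hour cytotoxicity screen used HT-1080-NT cells plated 2 hours before compound delivery. ATP-based CellTiter-Glo luminescence measured viability, normalized to DMSO and no-cell controls.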
The depositor's hits bear a star; i = inactive; ? = inconclusive; nt = no result given; [ ] = another dose, or the depositor's remark. Calls come from the whole dose curve; as a rule, active = well fitted curve in the direction sought with a large enough effect; inconclusive = small, poorly fitted or top-dose-only effect, or another doubt; inactive = no such curve, though single readings can be large; an effect the other way counts as inactive or inconclusive. Potency is the fitted concentration of half-maximal effect.

SMILES	KB-V1 cytotox	ATXN2 expr inh	HT1080 IDH1KD tx	ATXN viability	KB-3-1 tox	HT1080-NT tox
COc1ccc(S(=O)(=O)N2CCCCC2)cc1NC(=O)CCc1cc(OC)c(OC)c(OC)c1	i	nt	10%	?	i	1%
COc1cc(C(=O)NCC(=O)N/N=C(/C)c2ccc3c(c2)CCCC3)cc(OC)c1OC	i	-8%[11.3 µM]	17%	i	i	3%
CC(=O)NC(Cc1ccccc1)C(=O)OCC(=O)c1ccc(Cl)cc1 (stereo not drawn)	i	1%	26%	i	i	12%
O=C(Nc1ccccc1Cl)N1CCC2(CC1)Oc1ccccc1C(=O)N2Cc1ccc(F)cc1	i	nt	nt	nt	i	nt
COc1ccc2ccc3c(c2c1)N=CC1(O3)N(C)c2ccccc2C1(C)C (stereo not drawn)	?	-9%	6.3µM*	i	i	7.9µM*
CC(C)C[C@@H](C=O)NC(=O)[C@H](CC(C)C)NC(=O)[C@H](CC(C)C)NC(=O)OCc1ccccc1	nt	1.1µM*	nt	nt	nt	nt
COc1cccc2c1Oc1nc(-c3ccccc3)nc(SCC(=O)N3CCCCC3)c1C2	i	11%	nt	i	i	nt
O=C(c1cccs1)N1CCN(c2ccccc2)CC1	i	8%	15%	i	i	41%
Cc1nc([N+](=O)[O-])c(Br)n1CC(=O)c1ccccc1	i	-11%	?	i	i	?
CCCNC(=O)C1(C)CCN(C(=O)c2cc(F)cc(F)c2)C1 (stereo not drawn)	i	8%	-1%	i	i	-5%
N#C/C(=C/c1ccc(O)c([N+](=O)[O-])c1)C(=O)Nc1ccccc1	?	?	8.2µM*	?	18µM*	?
Cc1cc(/C=C2\SC(=Nc3ccc(F)cc3)NC2=O)c(C)n1-c1ccc(S(N)(=O)=O)cc1	i	?	5.2µM*	?	6.5µM*	6.5µM*
CCc1nc2cc(C(=O)N[C@H]3CCCCNC3=O)cc(NC(=O)c3ccccc3OC)c2n1C	nt	nt	nt	i	nt	nt
C=CC(=O)Nc1cccc(Oc2cc(Cl)nc3[nH]ccc23)c1	18µM*	?	?	18µM*	?	?
O=C(Nc1ccc(-c2ccccc2)cc1)Nc1nnc(-c2ccncc2)s1	i	nt	nt	nt	?	nt
CCOC(=O)c1cc(NC(=O)C2C3CCC(O3)C2C(=O)O)cc(C(=O)OCC)c1 (stereo not drawn)	23µM*	-4%	?	i	i	-5%
CSc1ccc(/C=C2\C=Cc3ccccc32)cc1	i	nt	nt	nt	i	nt
NC(=O)c1cccc(-c2ccnc3c2CC(C(=O)NCc2ccco2)O3)c1 (stereo not drawn)	i	10%	4.1µM*	i	6.5µM*	?
COc1ccc(-c2csc3ncnc(Nc4cccc(OC)c4)c23)cc1	i	?	nt	i	i	nt
Cc1ccc(S(=O)(=O)Nc2cccc(-c3ccc4nncn4n3)c2)cc1	16µM*	-16%	3.3µM*	i	3.7µM*	4.6µM*
Cn1c(SCCOc2ccccc2)nnc1-c1ccc(NC(=O)CCc2ccccc2)cc1	i	nt	nt	nt	i	nt
O=C1/C(=N\S(=O)(=O)c2cccs2)C([n+]2ccccc2)=C([O-])c2ccccc21	i	nt	0%	11µM*	6.5µM*	?
CCCNC(=S)Nc1cccc(C(F)(F)F)c1	i	-1%	-4%	i	i	-6%
Cc1ccc(-c2cc(-c3ccccc3C)[nH]n2)c(O)c1	13µM*	49%	18µM*	i	21µM*	21µM*
O=c1[nH]c(/C=C/c2ccccc2OC(F)F)nc2c1cnn2-c1ccccc1	i	-16%	?	i	i	18µM*
COc1cc(O)ccc1/C=N/NC(=O)c1ccc([N+](=O)[O-])cc1	i	-9%	0%	i	i	4%
